Laboratory results taken from PubChem BioAssay AID1159580 (chemical genetic matrix, 2015).
Several values for one entry are separate records, joined by “and”; a condition that tells them apart may be missing. Equal values may be shown once. The whole screen tested about 5,500 compounds, of which about 2,000 (36%) were called active. Roughly 18% stayed inconclusive and do not appear here. Cut-off read from the data, not from the text of the source: active = normalized growth mostly below about 0.91 (no sharp cut-off); inconclusive = no clear call, values can overlap the other calls; inactive = mostly above about 0.92. Some of the results follow.

Test: chemical genetic growth profiling, strain panel (AID 1159580);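 note: tested at 20 µM; growth read once vehicle control cultures reached saturation at 30 °C; 1 = growth at the plate median or of vehicle wells; lower values mean less growth of the strain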
Details: S. cerevisiae deletion strains, growth OD

Measured: normalized growth

C[C@](N)(Cc1ccc(O)c(O)c1)C(=O)O
inactive: locus YAL013W, strain DEP1, stronger effect = lower value 0.962 | locus YAL021C, strain ccr4, stronger effect = lower value 0.999 | locus YAL026C, strain drs2, stronger effect = lower value 0.968 | locus YAL030W, strain snc1, stronger effect = lower value 0.967 | locus YBL061C, strain skt5, stronger effect = lower value 0.971 | locus YBR009C, strain hhf1, stronger effect = lower value 0.964 | locus YBR021W, strain FUR4, stronger effect = lower value 1.03 | locus YBR023C, strain chs3, stronger effect = lower value 0.957 | locus YBR171W, strain sec66, stronger effect = lower value 0.951 | locus YBR229C, strain ROT2, stronger effect = lower value 0.951 | locus YBR231C, strain swc5, stronger effect = lower value 0.974 | locus YBR279W, strain paf1, stronger effect = lower value 0.96 | locus YCL011C, strain gbp2, stronger effect = lower value 0.912 | locus YCL016C, strain dcc1, stronger effect = lower value 0.92 | locus YCL029C, strain bik1, stronger effect = lower value 0.995 | locus YCL061C, strain MRC1, stronger effect = lower value 0.966 | locus YCL069W, strain vba3, stronger effect = lower value 0.982 | locus YCR088W, strain abp1, stronger effect = lower value 0.991 | locus YDL005C, strain med2, stronger effect = lower value 0.991 | locus YDL035C, strain GPR1, stronger effect = lower value 0.91 | locus YDL040C, strain nat1, stronger effect = lower value 0.989 | locus YDL074C, strain BRE1, stronger effect = lower value 1.01 | locus YDL101C, strain DUN1, stronger effect = lower value 0.987 | locus YDL134C, strain PPH21, stronger effect = lower value 0.974 | locus YDL185W, strain tfp1, stronger effect = lower value 0.988 | locus YDL192W, strain arf1, stronger effect = lower value 0.974 | locus YDR001C, strain nth1, stronger effect = lower value 0.971 | locus YDR069C, strain doa4, stronger effect = lower value 0.936 | locus YDR101C, strain arx1, stronger effect = lower value 1.01 | locus YDR137W, strain rgp1, stronger effect = lower value 0.945 | locus YDR150W, strain NUM1, stronger effect = lower value 0.943 | locus YDR159W, strain sac3, stronger effect = lower value 1 | locus YDR162C, strain NBP2, stronger effect = lower value 0.911 | locus YDR195W, strain ref2 0.984 | locus YDR297W, strain sur2, stronger effect = lower value 0.963 | locus YDR318W, strain mcm21, stronger effect = lower value 0.993 | locus YDR334W, strain swr1, stronger effect = lower value 0.92 | locus YDR335W, strain msn5, stronger effect = lower value 0.961 | locus YDR388W, stronger effect = lower value 1.01 | locus YDR392W, strain spt3, stronger effect = lower value 0.886 | locus YDR502C, strain sam2, stronger effect = lower value 1 | locus YEL003W, strain gim4, stronger effect = lower value 0.992 | locus YEL037C, strain rad23, stronger effect = lower value 0.977 | locus YEL061C, strain CIN8 (second series), stronger effect = lower value 0.977 | locus YEL061C, strain CIN8, stronger effect = lower value 0.978 | locus YER015W, strain faa2, stronger effect = lower value 0.965 | locus YER016W, strain bim1, stronger effect = lower value 0.987 | locus YER110C, stronger effect = lower value 0.971 | locus YER111C, strain swi4, stronger effect = lower value 0.995 | locus YER155C, strain BEM2 (second series), stronger effect = lower value 0.986 | locus YER155C, strain BEM2, stronger effect = lower value 1.02 | locus YER167W, strain BCK2, stronger effect = lower value 0.961 | locus YFR010W, strain ubp6, stronger effect = lower value 0.939 | locus YGL078C, strain dbp3, stronger effect = lower value 0.984 | locus YGL086W, strain mad1, stronger effect = lower value 0.958 | locus YGL167C, strain pmr1, stronger effect = lower value 0.954 | locus YGL173C, strain kem1, stronger effect = lower value 0.941 | locus YGL227W, strain vid30, stronger effect = lower value 0.979 | locus YGL240W, strain doc1, stronger effect = lower value 0.998 | locus YGL248W, strain PDE1, stronger effect = lower value 0.958 | locus YGL253W, strain hxk2, stronger effect = lower value 0.981 | locus YGR078C, strain PAC10, stronger effect = lower value 0.907 | locus YGR135W, strain pre9, stronger effect = lower value 0.973 | locus YGR229C, strain SMI1, stronger effect = lower value 0.917 | locus YGR252W, strain gcn5, stronger effect = lower value 0.908 | locus YHR013C, strain ard1, stronger effect = lower value 0.894 | locus YHR027C, strain rpn1, stronger effect = lower value 0.95 | locus YHR030C, strain SLT2, stronger effect = lower value 0.981 and 1.04 | locus YHR079C, strain IRE1 (second series), stronger effect = lower value 1 | locus YHR079C, strain IRE1, stronger effect = lower value 1.05 | locus YHR094C, strain hxt1, stronger effect = lower value 0.999 | locus YHR129C, strain ARP1, stronger effect = lower value 0.985 | locus YHR142W, strain chs7, stronger effect = lower value 0.913 | locus YHR200W, strain rpn10, stronger effect = lower value 0.981 | locus YIL066C, strain RNR3, stronger effect = lower value 0.882 | locus YIL073C, strain SPO22, stronger effect = lower value 0.793 | locus YIL125W, strain kgd1, stronger effect = lower value 0.99 | locus YIR030C, strain dcg1, stronger effect = lower value 0.987 | locus YJL092W, strain hpr5, stronger effect = lower value 0.966 | locus YJL095W, strain BCK1 (second series), stronger effect = lower value 0.965 | locus YJL095W, strain BCK1, stronger effect = lower value 1.02 | locus YJL115W, strain asf1, stronger effect = lower value 0.953 | locus YJL129C, strain trk1, stronger effect = lower value 0.973 | locus YJL134W, strain LCB3, stronger effect = lower value 0.976 | locus YJL154C, strain vps35, stronger effect = lower value 0.974 | locus YJL164C, strain tpk1, stronger effect = lower value 0.979 | locus YJL166W, strain qcr8, stronger effect = lower value 0.927 | locus YJL168C, strain set2, stronger effect = lower value 0.995 | locus YJL187C, strain SWE1 (second series), stronger effect = lower value 0.985 | locus YJL187C, strain SWE1, stronger effect = lower value 0.978 | locus YJR043C, strain POL32, stronger effect = lower value 0.967 | locus YJR066W, strain TOR1, stronger effect = lower value 0.99
